Measurements published in PubChem BioAssay (EPA / NIEHS).
Active and inactive are the calls of the source. How the source made its calls: active means hit-call score of the fitted dose curve at least 0.9, where 1 is the maximum; inactive means score below 0.9.

Tests used:
[1] = ATG_GRE_CIS: Attagene CIS-FACTORIAL HepG2 Assay for human Glucocorticoid Response Elements (GRE) (AID 2282947); settings: HepG2 GRE cis-reporter, Attagene multiplex mRNA; actives raise or lower the signal
Procedure, shortened: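 Following 24 h chemical exposure of transiently transfected HepG2 cells, total RNA was reverse-transcribed and reporter cDNA amplified, fluorescently labelled and sized by capillary electrophoresis. Signal gain or loss was fitted relative to DMSO vehicle.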

[2] = ATG_ISRE_CIS: Attagene CIS-FACTORIAL HepG2 Assay for human Interferon Regulatory Factor 1 (IRF1) binding to an Interferon-Stimulated Response Element (ISRE) (AID 2282948); settings: HepG2 ISRE cis-reporter (Attagene), mRNA transcription readout; actives raise or lower the signal
Procedure, shortened: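 Quantitation relies on labelled RT-PCR fragments separated by capillary electrophoresis. Human HepG2 cells bearing cis-promoter reporter constructs were treated 24 h; DMSO served as baseline for bidirectional fitting.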

[3] = ATG_M_06_CIS: Attagene CIS-FACTORIAL HepG2 Assay for M06 Transcription Factor (Internal Marker) (AID 2282950); settings: HepG2 Attagene CIS-FACTORIAL M06 internal marker reporter; actives raise or lower the signal
Procedure, shortened: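 HepG2 cells transiently transfected with cis-regulated multiple reporter transcription units were exposed to chemical for 24 h; reporter mRNA was quantified by RT-PCR, 6-FAM primer labelling, HpaI digestion and capillary electrophoresis, fitted bidirectionally against DMSO.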

[4] = target: Hypoxia-inducible factor 1-alpha (Homo sapiens) (UniProt Q16665); experiment: ATG_HIF1a_CIS: Attagene CIS-FACTORIAL HepG2 Assay for human Hypoxia Inducible Factor 1 (HIF1A) (AID 2282951); settings: HepG2 Attagene cis-factorial HIF1a reporter transcription; actives raise or lower the signal
Chain of Hypoxia-inducible factor 1-alpha (Homo sapiens) (Q16665 whole entry, looked up): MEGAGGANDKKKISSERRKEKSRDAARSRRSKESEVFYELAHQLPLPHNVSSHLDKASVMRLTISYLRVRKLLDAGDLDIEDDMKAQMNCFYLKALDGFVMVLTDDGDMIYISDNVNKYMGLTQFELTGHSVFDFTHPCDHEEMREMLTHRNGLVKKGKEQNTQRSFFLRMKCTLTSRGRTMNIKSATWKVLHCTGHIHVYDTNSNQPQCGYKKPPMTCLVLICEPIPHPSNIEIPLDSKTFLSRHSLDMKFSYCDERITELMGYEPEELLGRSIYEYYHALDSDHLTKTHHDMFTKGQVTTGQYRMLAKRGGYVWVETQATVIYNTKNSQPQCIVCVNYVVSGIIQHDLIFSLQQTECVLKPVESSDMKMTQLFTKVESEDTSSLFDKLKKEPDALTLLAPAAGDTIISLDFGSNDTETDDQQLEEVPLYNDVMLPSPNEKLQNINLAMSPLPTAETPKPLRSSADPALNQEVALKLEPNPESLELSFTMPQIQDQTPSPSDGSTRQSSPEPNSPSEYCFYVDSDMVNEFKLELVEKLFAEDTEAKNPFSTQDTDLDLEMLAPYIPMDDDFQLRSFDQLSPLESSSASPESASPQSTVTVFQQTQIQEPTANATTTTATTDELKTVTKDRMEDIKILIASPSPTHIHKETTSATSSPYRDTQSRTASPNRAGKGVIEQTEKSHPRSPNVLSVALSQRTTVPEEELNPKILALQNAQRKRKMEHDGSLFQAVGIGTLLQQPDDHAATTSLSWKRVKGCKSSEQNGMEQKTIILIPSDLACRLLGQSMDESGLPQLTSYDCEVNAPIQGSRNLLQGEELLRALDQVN
Procedure, shortened: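 Fluorescence intensity of capillary-separated, 6-FAM-labelled reporter amplicons gives mRNA induction in HepG2 cells carrying transfected cis-promoter reporter units; cells exposed 24 h, responses fitted up or down from DMSO.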

[5] = target: Hepatocyte nuclear factor 6 (Homo sapiens) (UniProt Q9UBC0); experiment: ATG_HNF6_CIS: Attagene CIS-FACTORIAL HepG2 Assay for human Hepatocyte Nuclear Factor 6 (HNF6) (AID 2282952); settings: HepG2 Attagene cis-factorial HNF6 reporter transcription; actives raise or lower the signal
Chain of Hepatocyte nuclear factor 6 (Homo sapiens) (Q9UBC0 whole entry, looked up): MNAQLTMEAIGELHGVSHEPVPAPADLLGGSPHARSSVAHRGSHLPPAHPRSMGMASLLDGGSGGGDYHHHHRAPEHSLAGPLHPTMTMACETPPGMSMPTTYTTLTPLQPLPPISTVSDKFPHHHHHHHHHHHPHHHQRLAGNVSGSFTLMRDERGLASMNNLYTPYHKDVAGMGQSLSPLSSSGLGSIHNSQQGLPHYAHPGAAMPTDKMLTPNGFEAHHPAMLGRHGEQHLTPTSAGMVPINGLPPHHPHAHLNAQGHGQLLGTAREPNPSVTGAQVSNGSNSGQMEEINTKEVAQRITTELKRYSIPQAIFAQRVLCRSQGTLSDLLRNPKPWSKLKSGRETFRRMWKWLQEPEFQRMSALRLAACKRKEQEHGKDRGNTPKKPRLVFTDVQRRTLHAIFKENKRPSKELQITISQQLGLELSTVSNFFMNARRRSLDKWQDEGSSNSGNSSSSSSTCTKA
Procedure, shortened: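 HepG2, transient MRTU transfection (cis promoters); 24 h chemical exposure; total RNA → oligo(dT) RT → PCR → 6-FAM labelling → HpaI cut → CE; bidirectional fit vs DMSO.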

[6] = ATG_MRE_CIS: Attagene CIS-FACTORIAL HepG2 Assay for human Metal Responsive Element (MRE) (AID 2282954); settings: HepG2 MRE cis-reporter transcription, Attagene multiplex; actives raise or lower the signal
Procedure, shortened: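 Step one: transfect HepG2 with cis-regulated reporter units. Step two: dose 24 h. Step three: isolate RNA, RT-PCR, 6-FAM label, HpaI digest, capillary electrophoresis. Fit bidirectionally to DMSO.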

[7] = ATG_PBREM_CIS: Attagene CIS-FACTORIAL HepG2 Assay for human Phenobarbital-responsive Enhancer Module (PBREM) (AID 2282955); settings: HepG2 PBREM cis-reporter, Attagene multiplexed transcription; actives raise or lower the signal
Procedure, shortened: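 Cells were transfected with cis-element reporter units and treated for 24 h, after which RNA was extracted and reporter transcripts measured by RT-PCR and capillary electrophoresis.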

[8] = target: Paired box protein Pax-6 (Homo sapiens) (UniProt P26367); experiment: ATG_Pax6_CIS: Attagene CIS-FACTORIAL HepG2 Assay for human Paired Box 6 (PAX6) (AID 2282956); settings: HepG2 CIS-FACTORIAL PAX6 reporter transcription, RNA readout; actives raise or lower the signal
Chain of Paired box protein Pax-6 (Homo sapiens) (P26367 whole entry, looked up): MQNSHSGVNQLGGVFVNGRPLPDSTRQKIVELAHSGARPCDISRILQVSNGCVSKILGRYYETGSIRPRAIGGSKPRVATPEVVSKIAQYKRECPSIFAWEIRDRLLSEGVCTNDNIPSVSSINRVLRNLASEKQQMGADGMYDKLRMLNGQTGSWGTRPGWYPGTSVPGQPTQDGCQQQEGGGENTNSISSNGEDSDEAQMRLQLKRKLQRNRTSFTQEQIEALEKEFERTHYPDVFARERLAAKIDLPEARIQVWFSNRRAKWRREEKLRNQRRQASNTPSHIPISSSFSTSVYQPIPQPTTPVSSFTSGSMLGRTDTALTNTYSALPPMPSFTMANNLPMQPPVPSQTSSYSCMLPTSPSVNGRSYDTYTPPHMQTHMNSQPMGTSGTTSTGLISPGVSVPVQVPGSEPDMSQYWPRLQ
Procedure, shortened: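 After twenty-four hours of chemical exposure, transfected HepG2 cells are harvested for RNA. Cis-promoter reporter transcripts are amplified, fluorescently labelled and sized by capillary electrophoresis, with gain and loss of signal scored against DMSO.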

[9] = ATG_PXRE_CIS: Attagene CIS-FACTORIAL HepG2 Assay for human Pregnane X Receptor Element (PXRE) (AID 2282957); settings: HepG2 Attagene CIS-FACTORIAL PXRE reporter, mRNA; actives raise or lower the signal
Procedure, shortened: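 Transfect HepG2 with MRTUs (cis promoter elements); dose chemical, incubate 24 h; isolate RNA, RT with oligo(dT), PCR, 6-FAM label, HpaI cut, CE. Gain/loss fit vs DMSO.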

[10] = ATG_RORE_CIS: Attagene CIS-FACTORIAL HepG2 Assay for human RAR-related Orphan Receptor Element (RORE) (AID 2282959); settings: HepG2 Attagene cis-factorial RORE reporter, mRNA; actives raise or lower the signal
Procedure, shortened: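 Endogenous factor activity at a cis response element is read as reporter transcript levels in HepG2 cells, 24 h post-dose. Transcripts are quantified by RT-PCR with capillary electrophoresis, and data fitted in both directions against DMSO.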

[11] = ATG_Sox_CIS: Attagene CIS-FACTORIAL HepG2 Assay for human SRY-box transcription factor (SOX) (AID 2282960); settings: HepG2 Attagene cis-factorial SOX reporter, mRNA; actives raise or lower the signal
Procedure, shortened: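 Measures mRNA induction of a SOX1-associated reporter in HepG2 after 24 h dosing. Fluorescently labelled RT-PCR fragments are separated by capillary electrophoresis, and gain or loss relative to DMSO control is fitted.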

[12] = target: Transcription factor Sp1 (Homo sapiens) (UniProt P08047); experiment: ATG_Sp1_CIS: Attagene CIS-FACTORIAL HepG2 Assay for human Specificity Protein 1 (Sp1) (AID 2282961); settings: HepG2 Sp1 cis-reporter transcription, actives raise or lower the signal
Chain of Transcription factor Sp1 (Homo sapiens) (P08047 whole entry, looked up): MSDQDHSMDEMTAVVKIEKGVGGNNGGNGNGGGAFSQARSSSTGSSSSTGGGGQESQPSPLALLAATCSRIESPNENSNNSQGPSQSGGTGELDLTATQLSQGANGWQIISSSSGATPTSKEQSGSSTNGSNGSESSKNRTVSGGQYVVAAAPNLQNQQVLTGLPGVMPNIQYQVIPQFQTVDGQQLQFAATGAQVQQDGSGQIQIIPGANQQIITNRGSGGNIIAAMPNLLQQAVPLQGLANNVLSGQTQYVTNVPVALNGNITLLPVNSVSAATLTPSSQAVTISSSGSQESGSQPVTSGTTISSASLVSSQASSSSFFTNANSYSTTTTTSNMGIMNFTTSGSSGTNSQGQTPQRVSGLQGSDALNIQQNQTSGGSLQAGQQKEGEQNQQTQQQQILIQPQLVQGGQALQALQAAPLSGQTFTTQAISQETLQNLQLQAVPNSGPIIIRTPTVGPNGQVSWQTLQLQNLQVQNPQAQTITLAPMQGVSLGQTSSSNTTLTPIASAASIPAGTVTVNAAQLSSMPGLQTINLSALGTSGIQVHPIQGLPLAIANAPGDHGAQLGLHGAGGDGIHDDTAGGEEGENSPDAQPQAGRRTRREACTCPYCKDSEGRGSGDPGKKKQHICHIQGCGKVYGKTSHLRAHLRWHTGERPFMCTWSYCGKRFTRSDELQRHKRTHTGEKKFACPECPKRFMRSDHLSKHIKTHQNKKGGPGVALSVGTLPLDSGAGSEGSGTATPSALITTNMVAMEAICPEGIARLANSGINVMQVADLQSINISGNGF
Procedure, shortened: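 Cells: HepG2, transiently transfected with cis-regulated multiplexed reporters. Exposure: 24 h. Detection: reporter transcripts amplified, fluorescently labeled, restriction-digested and sized by capillary electrophoresis. Analysis: bidirectional fit relative to DMSO.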

[13] = ATG_SREBP_CIS: Attagene CIS-FACTORIAL HepG2 Assay for human Sterol Regulatory Element Binding (SREBP) (AID 2282962); settings: HepG2 Attagene cis-factorial SREBP reporter, mRNA; actives raise or lower the signal
Procedure, shortened: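 Twenty-four hours after chemical dosing of transfected HepG2 cultures, reporter RNA was converted to cDNA, amplified, end-labelled with 6-FAM and resolved by capillary electrophoresis. Responses were fitted relative to DMSO.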

[14] = target: Signal transducer and activator of transcription 3 (Homo sapiens) (UniProt P40763); experiment: ATG_STAT3_CIS: Attagene CIS-FACTORIAL HepG2 Assay for human Signal Transducer and Activator of Transcription 3 (STAT3) (AID 2282963); settings: HepG2, Attagene cis-factorial STAT3 reporter transcription; actives raise or lower the signal
Chain of Signal transducer and activator of transcription 3 (Homo sapiens) (P40763 whole entry, looked up): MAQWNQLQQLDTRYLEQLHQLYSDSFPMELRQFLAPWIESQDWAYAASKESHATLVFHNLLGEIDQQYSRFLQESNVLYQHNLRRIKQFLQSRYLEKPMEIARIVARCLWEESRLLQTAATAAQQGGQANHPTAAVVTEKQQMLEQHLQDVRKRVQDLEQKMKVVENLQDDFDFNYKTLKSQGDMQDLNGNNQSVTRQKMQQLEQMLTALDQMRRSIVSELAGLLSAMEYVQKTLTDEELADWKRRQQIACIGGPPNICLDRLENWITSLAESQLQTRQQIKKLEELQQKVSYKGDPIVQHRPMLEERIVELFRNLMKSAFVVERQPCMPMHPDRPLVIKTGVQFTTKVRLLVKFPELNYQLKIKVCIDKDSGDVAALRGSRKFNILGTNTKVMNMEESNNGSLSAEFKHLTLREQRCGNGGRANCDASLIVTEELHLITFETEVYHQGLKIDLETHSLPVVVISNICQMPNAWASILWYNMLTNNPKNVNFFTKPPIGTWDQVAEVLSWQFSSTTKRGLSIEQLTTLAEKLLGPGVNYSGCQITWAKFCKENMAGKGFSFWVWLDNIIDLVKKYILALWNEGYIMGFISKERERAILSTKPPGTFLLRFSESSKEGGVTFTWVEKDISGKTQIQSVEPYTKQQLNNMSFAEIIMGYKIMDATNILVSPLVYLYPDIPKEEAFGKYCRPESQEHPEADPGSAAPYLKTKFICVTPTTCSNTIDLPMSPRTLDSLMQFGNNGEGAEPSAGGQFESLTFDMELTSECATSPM
Procedure, shortened: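 Transcript-level reporter assay. HepG2 transient MRTU transfection, 24 h exposure, fluorescence detection after RT-PCR and CE; DMSO baseline.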

[15] = ATG_TA_CIS: Attagene CIS-FACTORIAL HepG2 Assay for human TA Basal Promoter (AID 2282964); settings: HepG2 Attagene CIS-factorial TA basal promoter reporter; actives raise or lower the signal
Procedure, shortened: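 HepG2 cells transiently transfected with multiplexed cis-promoter reporter units, dosed 24 h. Reporter mRNA measured by RT-PCR, 6-FAM labelling, HpaI digestion and capillary electrophoresis; bidirectional fit versus DMSO baseline, serving as background control.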

[16] = ATG_TCF_b_cat_CIS: Attagene CIS-FACTORIAL HepG2 Assay for human T-Cell-Factor with beta-catenin (TCF/b-cat) (AID 2282965); settings: HepG2 TCF/beta-catenin cis-reporter transcription, actives raise or lower the signal
Procedure, shortened: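 Using capillary electrophoresis as the read-out, labelled reporter cDNA fragments from transiently transfected HepG2 were sized and quantified. Exposure lasted 24 hours; activity in either direction was referenced to DMSO.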

[17] = target: Heat shock factor protein 1 (Homo sapiens) (UniProt Q00613); experiment: ATG_HSE_CIS: Attagene CIS-FACTORIAL HepG2 Assay for human Heat Shock Transcription Factor 1 (HSE) (AID 2282953); settings: HepG2 HSE cis-reporter, Attagene RNA transcription; actives raise or lower the signal
Chain of Heat shock factor protein 1 (Homo sapiens) (Q00613 whole entry, looked up): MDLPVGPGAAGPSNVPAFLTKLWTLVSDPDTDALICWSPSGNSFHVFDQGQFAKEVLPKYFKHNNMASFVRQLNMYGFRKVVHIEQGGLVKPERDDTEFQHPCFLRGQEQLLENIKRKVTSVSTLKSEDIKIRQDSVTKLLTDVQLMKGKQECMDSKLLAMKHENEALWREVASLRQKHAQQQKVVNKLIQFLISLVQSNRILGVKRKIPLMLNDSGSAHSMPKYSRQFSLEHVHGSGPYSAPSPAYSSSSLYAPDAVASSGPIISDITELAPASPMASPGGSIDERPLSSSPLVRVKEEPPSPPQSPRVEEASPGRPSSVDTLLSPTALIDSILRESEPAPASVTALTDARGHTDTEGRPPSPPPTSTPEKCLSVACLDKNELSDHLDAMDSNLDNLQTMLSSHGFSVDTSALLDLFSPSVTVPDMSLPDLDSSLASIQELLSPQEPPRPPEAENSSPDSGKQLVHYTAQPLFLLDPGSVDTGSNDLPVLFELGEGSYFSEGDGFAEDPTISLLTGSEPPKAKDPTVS
Procedure, shortened: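 HepG2 cells transiently transfected with multiple reporter transcription units under cis-regulatory promoter control, measuring endogenous transcription factor activity. After 24 h chemical exposure, reporter mRNA quantified by RT-PCR, fluorescent labelling, HpaI digestion and capillary electrophoresis; bidirectional fit versus DMSO.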

[18] = ATG_M_32_CIS: Attagene CIS-FACTORIAL HepG2 Assay for M32 Transcription Factor (Internal Marker) (AID 2282949); settings: HepG2 Attagene cis-factorial M32 reporter, mRNA; actives raise or lower the signal;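 further: background control marker of the multiplexed CIS panel rather than a real target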
Procedure, shortened: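 HepG2 cells transiently transfected with multiplexed cis-regulated reporter units, dosed 24 h. Reporter mRNA quantified by RT-PCR, 6-FAM labelling, HpaI digestion and capillary electrophoresis; bidirectional fit vs DMSO.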

[19] = ATG_PPRE_CIS: Attagene CIS-FACTORIAL HepG2 Assay for human Peroxisome Proliferator-activated Response Element (PPRE) (AID 2282958); settings: HepG2 PPRE cis-element reporter, Attagene transcription factor profiling; actives raise or lower the signal
Procedure, shortened: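 In this cell-based multiplex, a PPRE cis element drives a reporter sequence in transiently transfected HepG2 cells. Following 24 h treatment, labeled cDNA amplicons are sized and quantified by capillary electrophoresis, with DMSO defining baseline.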

Measured: AC50

CC(=O)OCCOC(C)=O
active: [9] 82.2 µM
not listed: [17] | [18] | [19]
inactive: all other assays above

CC1(C)[C@H](C(=O)OCc2cccc(Oc3ccccc3)c2)[C@@H]1C=C(Cl)Cl
active: [9] 4.97 µM
not listed: [18] | [19]
inactive: all other assays above

COC(=O)Cc1cccc2ccccc12
active: [9] 42.8 µM
not listed: [4]
inactive: all other assays above

O=C(O)CN(CCN(CC(=O)O)CC(=O)O)CCN(CC(=O)O)CC(=O)O
not listed: [4]
inactive: all other assays above

O=c1cc(-c2ccccc2)oc2cc(O)cc(O)c12
active: [19] 4.28 µM
not listed: [4] | [10] | [13] | [15] | [16]
inactive: all other assays above

CCCCCC=CCC(=O)OC
active: [9] 100 µM
not listed: [5] | [7] | [16] | [18] | [19]
inactive: all other assays above

CCCCCCCCC=O
not listed: [17] | [18] | [19]
inactive: all other assays above

CC(c1cc2ccccc2s1)N(O)C(N)=O (stereo not drawn)
not listed: [4] | [7] | [10] | [19]
inactive: all other assays above

COC(=O)OC
not listed: [4]
inactive: all other assays above

CCCCCCCCCCCCN
active: [13] 18.1 µM
not listed: [4] | [9] | [10] | [17] | [18]
inactive: all other assays above

[Ca+2]
not listed: [4] | [7]
inactive: all other assays above

CC(C)C1CCC(O)CC1 (stereo not drawn)
not listed: [4] | [13] | [19]
inactive: all other assays above

CCc1ccc(C=O)cc1
not listed: [10] | [17] | [18]
inactive: all other assays above

CCCCc1ccc(N)cc1
not listed: [4] | [10] | [16] | [17] | [19]
inactive: all other assays above
